Compound activity deposited in PubChem BioAssay by several laboratories.
An excerpt weighted towards active compounds, which were near 3.2% of everything screened.
CDK5 inh – blocks human CDK5/p35 kinase activity. Q00535+Q15078. Recombinant CDK5/p35, ADP-Glo luminescence, 60 min. inhibition, % at 10 µM. 330,000 tested, 0.01% active. AID 488839;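 active means highest replicate inhibition of at least 50% and at least 75% of replicates reaching 50%; inconclusive means only one of the two criteria met; inactive means both criteria failed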;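 further: plate controls were DMSO neutral control for no effect and GW8510 at 10 µM for full effect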
SMARCA2 activ – activators of SMARCA2 function. MG213 cells, MMTV-luciferase reporter, dexamethasone, overnight. activation, % at 9.1 µM. 370,000 tested, 1% active; in the data active means activation above about 7.8%;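 further: 0% = vehicle wells and 100% = reference activator wells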
esBAF inh – inhibitors of esBAF chromatin remodeling in mouse ES cells; AID 602393; Bmi1-luciferase knock-in reporter, 24 h; 100% = twice the neutral-well signal; reporter increase, % at 12.5 µM; 350,000 tested, 2% active; in the data active means activation above about 40%; inconclusive means no clear call, values can overlap the other calls;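 further: 0% = median of the plate's neutral control wells and 100% = double that signal; a rise in the Bmi1 reporter signal indicates esBAF inhibition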
Rtt109 Vps75 – blocks Candida albicans Rtt109/Vps75 acetyltransferase activity; inhibition, % at 34.9 µM; purified Rtt109/Vps75, ThioGlo CoA-SH fluorescence, 4 h; 330,000 tested, 0.16% active; Q5AAJ8;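 active means inhibition of at least 50% in every replicate; inconclusive means best replicate reaches 50% inhibition but some replicates fall short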
Target sequence (Q5AAJ8 whole entry, looked up): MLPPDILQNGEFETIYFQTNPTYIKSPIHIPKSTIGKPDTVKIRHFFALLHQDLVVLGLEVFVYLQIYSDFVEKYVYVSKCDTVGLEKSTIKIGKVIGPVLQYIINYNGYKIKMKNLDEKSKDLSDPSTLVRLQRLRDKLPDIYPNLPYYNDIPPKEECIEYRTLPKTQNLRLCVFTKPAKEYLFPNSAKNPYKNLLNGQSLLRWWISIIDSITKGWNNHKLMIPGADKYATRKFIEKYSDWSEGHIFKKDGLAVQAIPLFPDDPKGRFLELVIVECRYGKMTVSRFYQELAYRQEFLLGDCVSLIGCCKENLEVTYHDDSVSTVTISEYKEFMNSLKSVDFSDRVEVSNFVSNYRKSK
Dyrk1A ADPGlo – inhibitors of rat Dyrk1A kinase. AID 504441. ADP-Glo luminescence, NFATc1 peptide. inhibition, % at 12.5 µM. 310,000 tested, 0.43% active. Q63470; in the data active means inhibition above about 50%;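 further: plate controls were vehicle with enzyme for no effect and no enzyme for full effect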
dFosB activator – enhances mouse delta FosB homodimer DNA binding; purified delta FosB, TAMRA-CDK5 oligo fluorescence polarization; percent of positive-control signal above neutral wells; activation, % at 25 µM; 340,000 tested, 0.99% active;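 active means mean activation above about 17%, with every replicate also reaching it, limit read from the data, passing the limit was not always enough; inconclusive means only one of the two conditions met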
SMARCA2 conf – SMARCA2 activation, confirmation screen; 3,500 tested, 30% active; AID 652260; shares compounds with SMARCA2 activ; activation, % at 9.1 µM; MG213 cells, MMTV-luciferase with dexamethasone, luminescence, overnight; MG213 cells expressing E1A, Rb sequestered; DMSO wells 0%, reference activator 100%;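 active means activation above its plate's cutoff, the mean activation of tested wells plus 3 SD, cut at about 7.9% in these data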
GAL4-VP16 Luc – GAL4-VP16 reporter activation counter-screen. shares compounds with SMARCA2 activ. HEK293 GAL4-VP16 pG5luc reporter, luciferase luminescence; scaled: DMSO wells 0%, SAHA wells 100%. activation, % at 9.1 µM. 3,500 tested, 41% active;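 active means activation above the solvent-only control well mean plus 3 SD, averaged across control plates, cut at about 5.2% in these data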
* marks the source's active call; other numbers are inactive results; ? = inconclusive; nt = no result given; ! = repeats disagree.

SMILES	CDK5 inh	SMARCA2 activ	esBAF inh	Rtt109 Vps75	Dyrk1A ADPGlo	dFosB activator	SMARCA2 conf	GAL4-VP16 Luc
Cc1ccc(C(=O)Nc2nnc(-c3ccco3)o2)cc1	1	2	nt	3	-4	1	nt	nt
CCn1c(O)c(N=Nc2ccc(Cl)c(C(=O)O)c2)c2ccccc21	0	11*	nt	20	21	-3	-4	1
O=C(NCc1nnc2c(C(F)(F)F)cc(Cl)cn12)c1cccnc1	nt	9.5*	-11	3	nt	7	-4	2
O=C(Nc1cc(-c2ccccc2)[nH]n1)c1ccccc1F	nt	9.3*	nt	nt	nt	nt	3	10*
CCn1c(SCC(=O)c2ccc(F)cc2)nnc1-c1ccoc1C	0	9.6*	21	-11	-1	-8	4	2
CC(C)C[C@@H](CN1CCCC1CN1C(=S)NC[C@@H]1Cc1ccccc1)N1C[C@H](Cc2ccccc2)N(CC2CCCCCC2)C1=S (some centres not stated)	nt	0	nt	nt	nt	nt	nt	nt
CCn1c(C)cc(C(=O)COC(=O)c2cccnc2SC)c1C	-4	11*	53*	-2	-3	-9	8.0*	8.5*
C[C@@H]1CN([C@@H](C)CO)C(=O)c2cc(/C=C/c3ccccc3)cnc2O[C@H]1CN(C)C(=O)CN1CCOCC1	nt	nt	1	nt	nt	nt	nt	nt
COc1ccc(C2CC(c3ccc(Cl)cc3)=NN2c2ccc(S(N)(=O)=O)cc2)cc1 (configuration not stated)	0	-6	-1	1	-2	-6	nt	nt
c1ccc(-c2ccc(C(c3ccccc3)n3ccnc3)cc2)cc1 (configuration not stated)	1	-3	11	47	5	-15	nt	nt
COc1cccc2c(=O)c(C(=O)NCc3cccs3)c[nH]c12	-1	10*	?	13	5	-31	17*	5.9*
CCOc1ccc(CCNC(=O)COC(=O)c2cccc(N(C)C)c2)cc1OCC	0	8.1*	54*	0	7	-11	3	8.7*
CC(COc1ccc(C(C)C)cc1)NC(=O)c1ccc(Br)o1 (configuration not stated)	-4	10*	-4	-2	-7	-10	6	0
COc1ccc(C(=O)N[C@H](C(=O)Nc2nc3ccccc3[nH]2)C(C)C)cc1	0	13*	0	-2	nt	1	12*	15*
Nc1ccc2cc3ccc(N)cc3nc2c1	nt	43*	nt	nt	nt	nt	-11	-2
CC(C)NC(=O)N(C)C[C@@H]1Oc2c(NC(=O)C3CCOCC3)cccc2C(=O)N([C@H](C)CO)C[C@H]1C	nt	nt	2	nt	nt	nt	nt	nt
CCOCc1nnc(NC(=O)CSc2ccccc2)s1	-2	-2	-7	20	2	-7	nt	nt
COc1cccc(N2CCN(c3nc(-c4ccccc4C)cc(=O)[nH]3)CC2)c1	9	13*	2	6	0	3	36*	1
CCOC(=O)c1oc2cc(O)c(CC)cc2c(=O)c1-c1cscn1	0	-4	3	2	-2	13	nt	nt
COC(=O)c1ccc2nc(NC(=O)C3CC3)sc2c1	-1	12*	-22	-2	25	-17	8.7*	5.3*
C[C@@H]1CN([C@H](C)CO)C(=O)c2cccc(N(C)C)c2O[C@@H]1CN(C)Cc1ccc2c(c1)OCO2	nt	nt	-6	nt	nt	nt	nt	nt
O=C1CN(c2ccccc2)C(=S)N1C(=O)c1ccc(Br)cc1	1	8.8*	?	5	7	-2	7	16*
CC(=O)n1cc(/C=C2/N=C(c3ccccc3)OC2=O)c2ccccc21	-1	8.2*	3	-11	21	0	-1	1
O=C(O)c1cccc(N/N=C/c2cccs2)c1	3	12*	nt	5	-1	4	5	14*
O=C(Nc1ncc(Cc2cccc(Cl)c2)s1)C1CCCO1 (configuration not stated)	1	6	nt	1	2	-1	nt	nt
SMILES	CDK5 inh	SMARCA2 activ	esBAF inh	Rtt109 Vps75	Dyrk1A ADPGlo	dFosB activator	SMARCA2 conf	GAL4-VP16 Luc
CCn1cc(C(=O)N2CCCC(N3CCN(c4ccccc4C)CC3)C2)cn1 (configuration not stated)	2	12*	-6	-4	-8	-9	-4	1
O=C(Nc1ccc2nccnc2c1)Nc1ccccc1Cl	-1	8.9*	20	-13	-4	-4	1	6.8*
Cc1cccc(NC(=O)CSc2nc(C3CC3)nc3ccccc23)c1	0	-4	1	12	-6	8	nt	nt
Cc1nc(SCC(=O)N2CCc3ccccc32)n[nH]1	-1	8.7*	nt	9	2	5	8.6*	4
O=C(NCc1ccccn1)c1cccc([N+](=O)[O-])c1	1	2	-19	5	6	2	nt	nt
CC(=O)Nc1ccc2c(c1)CCc1ccccc1-2	-1	1	7	-6	9	-9	nt	nt
COc1cccc(-c2csc(NC(=O)Nc3ccccc3)n2)c1	1	-4	21	13	-4	3	nt	nt
CCOc1cccc(C=Nc2cc(C)cc(C)c2O)c1O	1	12*	5	6	13	-11	6	2
O=C(Cn1c(=O)c2sccc2n(Cc2ccc([N+](=O)[O-])cc2)c1=O)NCCc1ccccc1	0	10*	nt	-4	4	5	-6	0
COc1ccc(Nc2ncnc3sccc23)cc1	0	7	23	16	0	-8	nt	nt
COc1ccccc1CN1CC[C@H]2[C@H](CO)Nc3ccc(-c4ccc(C(=O)N(C)C)cc4)cc3[C@H]21	nt	nt	0	nt	nt	nt	nt	nt
COc1cc(-c2cnc3c(NC=O)cc(-c4ccc(N5CCN(C)CC5)cc4)cn23)cc(OC)c1OC	nt	8.5*	1	nt	nt	nt	9.3*	14*
Cn1c2ccc(Cl)cc2c2nc3ccccc3nc21	0	9.4*	13	-20	3	-52	11*	3
O=C(c1cc(-c2ccc(Br)cc2)on1)N1CCCCCC1	0	9.4*	8	-2	1	-2	4	5.7*
COCCn1c(SCC(=O)Nc2ccc(NC(C)=O)cc2)nc2ccccc2c1=O	0	0	-3	-3	0	10	nt	nt
